Settings in all cases: incubation time: 27 h, anaerobic, 37 °C;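 for the amine columns active = adjusted P below 0.05 in both replicates with a change the same way and a mean fold change under 0.8 or over 1.25; inactive = the rest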
The test system of assay [1] is Clostridium sporogenes DSM 1664. In words: growth (OD595) fold change vs plate DMSO controls (fold change (ratio)); higher = more growth. The essentials: (§1)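 Growth is the fold change relative to the median of plate DMSO controls. Readings came from anaerobic mGAM cultures in 96-well plates grown for 27 h at 37 °C and read at 595 nm. They were blank-subtracted, corrected for compound background with 20 µM compound solutions in water, and converted to OD with a calibration factor of 5. Values are means of 2 biological replicates, and fold changes above 1.5 were set to NA.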

The test system of assay [2] is Escherichia coli IAI1. The assay is described as above. The essentials:
as §1

Assay [3] deals with Klebsiella aerogenes DSM 30053. The description is as above. Put shortly: as §1
Assay [4] has as its system Ruminococcus gnavus DSM 108212. The assay is described as above. The essentials:
as §1

The test system of assay [5] is Klebsiella aerogenes DSM 30053. In words: fold change of Histamine concentration vs plate DMSO controls (fold change (ratio)); higher = more amine produced, active = hit call of the paper (significant change in both replicates, either direction). Put shortly: (§2)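 In 80 µL wells, cultures of four gut bacterial strains in mGAM started at OD 0.1 before a 1:1 dilution and grew anaerobically at 37 °C for 27 h. Compounds were added to 20 µM final, except sweeteners at 50 µM final. After extraction of whole cultures with cold acetonitrile/methanol plus 0.1% formic acid and centrifugation, amines were measured by LC–triple-quadrupole MS in dynamic MRM mode against external calibration curves, with within-batch drift correction. Values give fold change over DMSO controls on the same plate, averaged across 2 biological replicates.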

Assay [6] deals with Clostridium sporogenes DSM 1664. In words: fold change of Tryptamine concentration vs plate DMSO controls (fold change (ratio)); higher = more amine produced, active = hit call of the paper (significant change in both replicates, either direction). Put shortly: as §2
Assay [7] concerns Ruminococcus gnavus DSM 108212. Described as above. Put shortly: as §2
Assay [8] concerns Escherichia coli IAI1. In words: fold change of Putrescine concentration vs plate DMSO controls (fold change (ratio)); higher = more amine produced, active = hit call of the paper (significant change in both replicates, either direction). Put shortly:
as §2

Assay [9] relates to Klebsiella aerogenes DSM 30053. Described as above. The essentials:
as §2

Assay [10] has as its system Escherichia coli IAI1. In words: fold change of Cadaverine concentration vs plate DMSO controls (fold change (ratio)); higher = more amine produced, active = hit call of the paper (significant change in both replicates, either direction). Put shortly: as §2
The subject of assay [11] is Klebsiella aerogenes DSM 30053. The assay is described as above. Put shortly: as §2
For assay [12], the system named is Ruminococcus gnavus DSM 108212. As to the kind of experiment: fold change of 2-Phenylethylamine concentration vs plate DMSO controls (fold change (ratio)); higher = more amine produced, active = hit call of the paper (significant change in both replicates, either direction). The essentials: as §2

Structures are written as SMILES. Structures can show the parent of a compound that is named as a salt.

As to `C[C@]12CC[C@@H]3c4ccc(O)cc4CC[C@H]3[C@@H]1CC[C@@H]2O` [Estradiol-17 beta] (20 µM), the growth in [1] is 1.22; in assay [2] it was 1.01; in assay [3] it was 1.14; in [4] it was 1.17. Further, in [5], the “fold change of Histamine concentration” value was 1.03 (inactive). Also, the results for the “fold change of Tryptamine concentration” value in assay [6] and in assay [7] were 0.984 (inactive) and 1.04 (inactive), respectively. For the same molecule, the entries for the “fold change of Putrescine concentration” value in [8] and in assay [9] were 0.989 (inactive) and 1 (inactive), respectively. Also, the “fold change of Cadaverine concentration” value in [10] and in [11] was 1 (inactive) each time. Further, in assay [12], the “fold change of 2-Phenylethylamine concentration” value was 1.04 (inactive).

In the case of `CC(C(=O)O)c1ccc(C(=O)c2cccs2)cc1` (configuration not stated) [Suprofen] (20 µM), the growth in assay [1] was 1.08; in [2] it was 0.983; in assay [3], 0.986; in [4] it was 0.974. Moreover, in assay [5], the “fold change of Histamine concentration” value is 1.03 (inactive). Further, the “fold change of Tryptamine concentration” value is 1.04 (inactive) in assay [6] and 1.09 (inactive) in assay [7]. The “fold change of Putrescine concentration” value in assay [8] was 0.954 (inactive); in [9], 0.995 (inactive). Also, the “fold change of Cadaverine concentration” value was 1.01 (inactive) in assay [10] and 0.986 (inactive) in assay [11]. The “fold change of 2-Phenylethylamine concentration” value in assay [12] was 1.08 (inactive).

As to `CCC(C)(CN(C)C)OC(=O)c1ccccc1` (configuration not stated) [Amyleine hydrochloride] (20 µM), the growth came out at 0.952 in assay [1], 1.01 in assay [2], 0.983 in assay [3] and 0.997 in assay [4]. In addition, the “fold change of Histamine concentration” value in assay [5] was 1.02 (inactive). The “fold change of Tryptamine concentration” value was 0.974 (inactive) in assay [6] and 0.945 (inactive) in assay [7]. The “fold change of Putrescine concentration” value in assay [8] was 1.04 (inactive); in assay [9], 1.02 (inactive). Moreover, the “fold change of Cadaverine concentration” value in assay [10] was 1.01 (inactive); in assay [11], 0.983 (inactive). Further, the “fold change of 2-Phenylethylamine concentration” value in assay [12] was 0.874 (inactive).

With `NC(N)=Nc1nc(CSCCN/C=N/S(=O)(=O)c2ccc(Br)cc2)cs1` [Ebrotidine] (20 µM), the growth in assay [1] is 1.02; in [2], 1.02; in assay [3], 0.989; in assay [4], 1.02. Besides, the “fold change of Histamine concentration” value in assay [5] is 1.03 (inactive). Besides, the “fold change of Tryptamine concentration” value was 0.91 (inactive) in assay [6] and 0.836 (inactive) in assay [7]. Further, the figures for the “fold change of Putrescine concentration” value in assay [8] and in assay [9] were 0.974 (inactive) and 0.991 (inactive), respectively. For the same molecule, the “fold change of Cadaverine concentration” value in assay [10] was 1.06 (inactive); in [11], 1.01 (inactive). The “fold change of 2-Phenylethylamine concentration” value in [12] was 0.887 (inactive).

As to `NCC[C@H](O)C(=O)N[C@@H]1C[C@H](N)[C@@H](O[C@H]2O[C@H](CN)[C@@H](O)[C@H](O)[C@H]2O)[C@H](O)[C@H]1O[C@H]1O[C@H](CO)[C@@H](O)[C@H](N)[C@H]1O` [Amikacin hydrate] (20 µM), the growth was 0.793 in [1], 0.983 in [2], 0.78 in assay [3] and 0.735 in [4]. Further, the “fold change of Histamine concentration” value in assay [5] is 0.601 (active). Besides, the results for the “fold change of Tryptamine concentration” value in [6] and in [7] were 0.812 (inactive) and 0.911 (inactive), respectively. The “fold change of Putrescine concentration” value was 1 (inactive) in [8] and 0.992 (inactive) in assay [9]. The figures for the “fold change of Cadaverine concentration” value in [10] and in [11] were 0.922 (inactive) and 0.982 (inactive), respectively. For the same molecule, the “fold change of 2-Phenylethylamine concentration” value in [12] was 0.972 (inactive).

Take `COc1cc2nc(N3CCN(C(=O)C4COc5ccccc5O4)CC3)nc(N)c2cc1OC` (configuration not stated) [Doxazosin mesylate] (20 µM): the growth in [1] was determined as 0.926; in [2] it was 0.974; in assay [3] it was 0.995; in assay [4], 1.13. Moreover, the “fold change of Histamine concentration” value in assay [5] was 1.01 (inactive). Besides, the “fold change of Tryptamine concentration” value was 1.1 (inactive) in assay [6] and 0.943 (inactive) in assay [7]. Further, the “fold change of Putrescine concentration” value in assay [8] is 1.02 (inactive); in [9], 1 (inactive). For the same molecule, the results for the “fold change of Cadaverine concentration” value in assay [10] and in [11] were 0.983 (inactive) and 0.991 (inactive), respectively. The “fold change of 2-Phenylethylamine concentration” value in [12] is 0.932 (inactive).

With `COc1ccc2cc1Oc1ccc(cc1)C[C@H]1c3c(cc4c(c3Oc3cc5c(cc3OC)CCN(C)[C@@H]5C2)OCO4)CCN1C` [Cepharanthine] (20 µM), the growth in assay [1] turned out to be 0.965; in assay [2], 0.982; in [3], 1.02; in [4], 0.925. In assay [5], the “fold change of Histamine concentration” value is 1.04 (inactive). For the same molecule, the entries for the “fold change of Tryptamine concentration” value in assay [6] and in assay [7] were 0.993 (inactive) and 0.945 (inactive), respectively. Besides, the “fold change of Putrescine concentration” value is 0.952 (inactive) in assay [8] and 1.01 (inactive) in assay [9]. The “fold change of Cadaverine concentration” value in [10] was 1.03 (inactive); in assay [11], 1 (inactive). Moreover, in assay [12], the “fold change of 2-Phenylethylamine concentration” value is 0.981 (inactive).

With `COc1ccc(C2C(=O)c3ccccc3C2=O)cc1` [Anisindione] (20 µM), the growth in [1] was found to be 0.917; in assay [2] it was 0.951; in [3], 0.965; in [4], 1.04. The “fold change of Histamine concentration” value in [5] is 1.03 (inactive). Besides, the results for the “fold change of Tryptamine concentration” value in assay [6] and in assay [7] were 0.976 (inactive) and 0.994 (inactive), respectively. The “fold change of Putrescine concentration” value in assay [8] is 0.953 (inactive); in [9] it was 1 (inactive). Also, the “fold change of Cadaverine concentration” value is 0.994 (inactive) in assay [10] and 0.991 (inactive) in assay [11]. For the same molecule, the “fold change of 2-Phenylethylamine concentration” value in assay [12] is 0.951 (inactive).

With `Nc1nc2c(ncn2COC(CO)CO)c(=O)[nH]1` [Ganciclovir] (20 µM), the growth in [1] came to 0.925; in assay [2], 0.989; in assay [3], 0.946; in assay [4], 1.07. Also, in assay [5], the “fold change of Histamine concentration” value is 1.04 (inactive). In addition, the entries for the “fold change of Tryptamine concentration” value in assay [6] and in assay [7] were 1.06 (inactive) and 0.974 (inactive), respectively. For the same molecule, the “fold change of Putrescine concentration” value in assay [8] and in assay [9] was 1.02 (inactive) each time. Besides, the “fold change of Cadaverine concentration” value in [10] was 1.03 (inactive); in [11], 0.999 (inactive). Further, the “fold change of 2-Phenylethylamine concentration” value in assay [12] is 0.954 (inactive).

As to `Cc1cccc(C)c1NC(=O)CN1CCN(CCCC(c2ccc(F)cc2)c2ccc(F)cc2)CC1` [Lidoflazine] (20 µM), the growth in [1] turned out to be 0.947; in assay [2], 1; in [3], 1.05; in assay [4], 1.22. Moreover, in [5], the “fold change of Histamine concentration” value is 1.01 (inactive). Besides, the “fold change of Tryptamine concentration” value in [6] is 1.04 (inactive); in assay [7], 0.863 (inactive). Also, the entries for the “fold change of Putrescine concentration” value in assay [8] and in [9] were 1.09 (inactive) and 1 (inactive), respectively. The “fold change of Cadaverine concentration” value is 0.995 (inactive) in assay [10] and 0.996 (inactive) in assay [11]. The “fold change of 2-Phenylethylamine concentration” value in assay [12] was 0.906 (inactive).

On to `NCc1ccccc1CC(=O)N[C@@H]1C(=O)N2C(C(=O)O)=C(CSc3nnnn3CC(=O)O)CS[C@H]12` [Ceforanide] (20 µM), for which the growth came out at 0 in assay [1], 1.11 in assay [2], 1.08 in assay [3] and 0.307 in [4]. Also, the “fold change of Histamine concentration” value in assay [5] was 0.726 (inactive). Moreover, the “fold change of Tryptamine concentration” value in [6] is 0.0212 (active); in assay [7], 0.0541 (active). The “fold change of Putrescine concentration” value in [8] was 1.91 (active); in assay [9], 1.09 (inactive). For the same molecule, the “fold change of Cadaverine concentration” value is 1.95 (active) in [10] and 1.07 (inactive) in assay [11]. Further, the “fold change of 2-Phenylethylamine concentration” value in assay [12] is 0.0519 (active).

The record behind these values is the supplement of paper PMC12494721.
